# Data taken from PubChem BioAssay AID1159580 (chemical genetic matrix, 2015).
# Screen size: about 5,500 compounds; about 2,000 (36%) were called active. About 18% were inconclusive and are not listed. Some of the results follow. Values without a mark were called inactive. No stated cut-off is given here; in the data, active means normalized growth mostly below about 0.91 (no sharp cut-off); inconclusive means no clear call, values can overlap the other calls; inactive means mostly above about 0.92.
# Test: chemical genetic growth profiling, strain panel (AID 1159580);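 further: tested at 20 µM; growth read once vehicle control cultures reached saturation at 30 °C; 1 = growth at the plate median or of vehicle wells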
# Conditions: S. cerevisiae deletion strains, growth OD
smiles,measurement,setting,value
Cc1cccc(NC(=S)N/N=C\c2ccc(F)cc2)c1,normalized growth,"locus YAR019C, strain CDC15, stronger effect = lower value",0.96
same,normalized growth,"locus YBL105C, strain PKC1, stronger effect = lower value",0.966
same,normalized growth,"locus YBR135W, strain CKS1, stronger effect = lower value",0.966
same,normalized growth,"locus YBR136W, strain MEC1, stronger effect = lower value",0.965
same,normalized growth,"locus YBR160W, strain CDC28, stronger effect = lower value",0.958
same,normalized growth,"locus YDL017W, strain CDC7, stronger effect = lower value",0.958
same,normalized growth,"locus YDL028C, strain MPS1, stronger effect = lower value",0.958
same,normalized growth,"locus YDL101C, strain DUN1, stronger effect = lower value",0.967
same,normalized growth,"locus YDL108W, strain KIN28, stronger effect = lower value",0.962
same,normalized growth,"locus YDL132W, strain cdc53, stronger effect = lower value",0.934
same,normalized growth,"locus YDL214C, strain PRR2, stronger effect = lower value",0.867
same,normalized growth,"locus YDR052C, strain DBF4, stronger effect = lower value",0.956
same,normalized growth,"locus YDR054C, strain cdc34, stronger effect = lower value",0.938
same,normalized growth,"locus YDR226W, strain ADK1, stronger effect = lower value",0.952
same,normalized growth,"locus YDR477W, strain SNF1, stronger effect = lower value",0.835
same,normalized growth,"locus YER123W, strain YCK3, stronger effect = lower value",0.806
same,normalized growth,"locus YER133W, strain GLC7, stronger effect = lower value",0.847
same,normalized growth,"locus YFL009W, strain cdc4, stronger effect = lower value",0.953
same,normalized growth,"locus YFL029C, strain CAK1, stronger effect = lower value",0.954
same,normalized growth,"locus YFR003C, strain YPI1, stronger effect = lower value",0.972
same,normalized growth,"locus YFR019W, strain FAB1, stronger effect = lower value",0.919
same,normalized growth,"locus YFR028C, strain CDC14, stronger effect = lower value",0.954
same,normalized growth,"locus YGR040W, strain KSS1, stronger effect = lower value",0.824
same,normalized growth,"locus YGR052W, strain FMP48, stronger effect = lower value",0.871
same,normalized growth,"locus YGR092W, strain DBF2, stronger effect = lower value",0.691
same,normalized growth,"locus YHR030C, strain SLT2, stronger effect = lower value",0.821 (active)
same,normalized growth,"locus YHR079C, strain IRE1, stronger effect = lower value",0.762
same,normalized growth,"locus YHR082C, strain KSP1, stronger effect = lower value",0.825
same,normalized growth,"locus YHR205W, strain SCH9, stronger effect = lower value",0.874
same,normalized growth,"locus YIL147C, strain SLN1, stronger effect = lower value",0.963
same,normalized growth,"locus YJL095W, strain BCK1, stronger effect = lower value",0.834
same,normalized growth,"locus YJL128C, strain PBS2, stronger effect = lower value",0.98
same,normalized growth,"locus YJL157C, strain FAR1, stronger effect = lower value",0.876
same,normalized growth,"locus YJR016C, strain ILV3, stronger effect = lower value",0.961
same,normalized growth,"locus YJR066W, strain TOR1 (second series), stronger effect = lower value",0.601 (active)
same,normalized growth,"locus YJR066W, strain TOR1, stronger effect = lower value",0.773
same,normalized growth,"locus YKL048C, strain ELM1, stronger effect = lower value",0.919
same,normalized growth,"locus YKL067W, strain YNK1, stronger effect = lower value",0.9
same,normalized growth,"locus YKL101W, strain HSL1, stronger effect = lower value",0.884
same,normalized growth,"locus YKL193C, strain SDS22, stronger effect = lower value",0.961
same,normalized growth,"locus YKL203C, strain TOR2, stronger effect = lower value",0.844
same,normalized growth,"locus YLR113W, strain HOG1, stronger effect = lower value",0.847 (active)
same,normalized growth,"locus YLR133W, strain CKI1, stronger effect = lower value",0.847
same,normalized growth,"locus YLR403W, strain SFP1, stronger effect = lower value",0.789
same,normalized growth,"locus YML070W, strain DAK1, stronger effect = lower value",0.88
same,normalized growth,"locus YMR001C, strain CDC5, stronger effect = lower value",0.965
same,normalized growth,"locus YMR205C, strain PFK2 (second series), stronger effect = lower value",0.879
same,normalized growth,"locus YMR277W, strain FCP1, stronger effect = lower value",0.958
same,normalized growth,"locus YNL006W, strain LST8, stronger effect = lower value",0.967
same,normalized growth,"locus YNL020C, strain ARK1, stronger effect = lower value",0.853
same,normalized growth,"locus YNL161W, strain CBK1, stronger effect = lower value",0.969
same,normalized growth,"locus YNL183C, strain NPR1, stronger effect = lower value",0.749
same,normalized growth,"locus YNL207W, strain RIO2, stronger effect = lower value",0.946
same,normalized growth,"locus YNL222W, strain SSU72, stronger effect = lower value",0.965
same,normalized growth,"locus YNL307C, strain MCK1 (second series), stronger effect = lower value",0.788
same,normalized growth,"locus YOL078W, strain AVO1, stronger effect = lower value",0.953
same,normalized growth,"locus YOL136C, strain PFK27, stronger effect = lower value",0.844
same,normalized growth,"locus YOR061W, strain CKA2, stronger effect = lower value",0.839
same,normalized growth,"locus YOR119C, strain RIO1, stronger effect = lower value",0.915
same,normalized growth,"locus YOR231W, strain MKK1, stronger effect = lower value",0.843
same,normalized growth,"locus YOR329C, strain SCD5, stronger effect = lower value",0.959
same,normalized growth,"locus YPL031C, strain PHO85, stronger effect = lower value",0.794
same,normalized growth,"locus YPL153C, strain RAD53, stronger effect = lower value",0.773
same,normalized growth,"locus YPL204W, strain HRR25, stronger effect = lower value",0.795
same,normalized growth,"locus YPL209C, strain IPL1, stronger effect = lower value",0.964
same,normalized growth,"locus YPL256C, strain CLN2, stronger effect = lower value",0.843 (active)
same,normalized growth,"locus YPR025C, strain CCL1, stronger effect = lower value",0.961
same,normalized growth,"locus YPR106W, strain ISR1, stronger effect = lower value",0.968
same,normalized growth,"locus YPR111W, strain DBF20, stronger effect = lower value",0.965
same,normalized growth,"strain NNK1, stronger effect = lower value",0.967
same,normalized growth,"strain TSCII, stronger effect = lower value",0.961
